# Assay results published in PubChem BioAssay (NCATS).
# Where “and” joins values, the source holds several entries; their conditions need not be identical. Equal values may be shown once. Values without a mark were called inactive. Records with an inconclusive call do not appear. A call without a number means that no potency is given here. Calls of active or inactive are those of the source. Unless noted, calls come from the whole dose curve; as a rule, active = well fitted curve in the direction sought with a large enough effect; inconclusive = small, poorly fitted or top-dose-only effect, or another doubt; inactive = no such curve, though single readings can be large; an effect the other way counts as inactive or inconclusive.
# Columns and labels:
# [1] = S16 Schwann cell viability assay (CellTiter-Glo assay) (AID 624031);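 note: native untransfected S16 rat Schwann cells; cellular ATP luminescence as a viability measure; series mostly up to about 58 µM; nearly all actives have a fitted effect of over 70% in size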
# Outline: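 Concentration-effect curves come from CellTiter-Glo luminescence of S16 rat Schwann cells after 24 h compound exposure. Each reading was normalized to DMSO wells (0%) and wells without cells, and curves were ranked by r2 and response magnitude.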
# [2] = S16 Schwann cell PMP22 intronic element firefly luciferase assay (AID 624032); note: nearly all actives have a fitted effect of over 30% in size; note: potency is the fitted concentration of half-maximal effect
# Outline: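 Rat S16 Schwann cells stably carrying a PMP22 intronic element-driven Fluc reporter were seeded overnight, then exposed to compounds for 24 h at 37 °C. Luminescence was normalized to PTC124 (positive control) and DMSO (0% activity).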
# [3] = S16 Schwann cell PMP22 intronic element beta-lactamase assay (AID 624044; calls by dose curve; note: nearly all actives have a fitted effect of over 15% in size; note: potency is the fitted concentration of half-maximal effect)
# Outline: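 Beta-lactamase reporter under a PMP22 intronic regulatory element in stable S16 rat Schwann cells; 24 h compound exposure. 460 nm blue signal normalized between DMSO (0%) and potassium clavulanate, with 535 nm FRET tracking viability; curves classed by r2 and response.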
# [4] = molecular target: Glutaminase kidney isoform, mitochondrial (Homo sapiens) (UniProt O94925); test: qHTS for Inhibitors of Glutaminase (GLS): LOPAC Validation (AID 624146);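 note: glutamate product detected by oxidase and peroxidase coupled Amplex red fluorescence gain; series mostly up to about 46 µM; nearly all actives have a fitted effect of over 60% in size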
# Outline: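 Human kidney-isoform GLS in 45 mM KH2PO4 pH 8.2, 0.02% Tween-20, with compound, started with 1mM L-Glutamine (added stock). Glutamate oxidase/HRP/Amplex red coupled fluorescence read at start and after 30 min at RT.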
# [5] = qHTS of Trypanosoma Brucei Inhibitors: LOPAC Validation (AID 624147)
# Outline: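 Assay buffer: 50 mM TEA pH 7.2, 100 mM KCl, 10 mM MgCl2, 0.05% BSA, 0.01% Tween-20. Pyruvate kinase from T. brucei plus substrate met compound, then ADP (130 uM final). Luminescence was read post 45 min RT.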
# [6] = molecular target: Glucagon-like peptide 1 receptor (Homo sapiens) (UniProt P43220); test: qHTS of GLP-1 Receptor Agonists: LOPAC Validation (AID 624148);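 note: higher luminescence signal means agonism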
# Outline: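 HEK293 cells stably co-expressing a cAMP-responsive luciferase reporter and a hypersensitive GLP-1R were plated 12 h at 37 °C and exposed to compounds for 4-6 hr at 37 °C, 5% CO2. Luminescence was read 12 min after adding detection reagent.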
# [7] = qHTS of Nrf2 Activators: LOPAC Validation (AID 624149)
# Outline: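 Cells (AREc32_Fluc) are plated at 1000 per well in OPTI-MEM containing 5% FBS and left overnight. Compounds are pinned in and incubated 24 hr at 37 deg C, and firefly luciferase is detected with Steady-Glo.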
# [8] = HTS Assay for Allosteric Antagonists of the Human D2 Dopamine Receptor: Hit Validation in HTRF (AID 624455);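 note: stable D1 dopamine receptor cell line scored for blocking the D1 response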
# Outline: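 Inhibition of the D1-mediated response is measured by HTRF in cells that stably express the D1 dopamine receptor. Compounds reaching this step are hits from calcium-flux antagonism testing at EC80 dopamine in inducible Hek293 Trex D2 cells.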
# [9] = qHTS assay for small molecule agonists of the antioxidant response element (ARE) signaling pathway (AID 651741; active = well fitted activation curve with a large enough effect in the signal ratio; the % refers to the signal ratio; note: potency is the fitted concentration of half-maximal effect)
# Outline: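 Reporter: beta-lactamase under ARE, stably in HepG2. Exposure: 16 h, 37 C, compounds delivered in DMSO by pin tool after 5 h cell preincubation. Readout: FRET substrate fluorescence after 2 h at RT.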
# [10] = qHTS assay for small molecule activators of the p53 signaling pathway (AID 651743; active = well fitted activation curve with a large enough effect in the signal ratio, not every such curve was filed as active; the % refers to the signal ratio; note: potency is the fitted concentration of half-maximal effect; for activation: series mostly up to about 92 µM); settings: HCT-116 p53RE-bla, beta-lactamase FRET ratio, 16 h; activation: hits give high values
# Outline: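 Agonist-mode quantitative HTS in HCT-116 cells carrying a p53-response-element beta-lactamase reporter; 16 h compound treatment at 37 C, then FRET substrate loading for 2 h at room temperature and fluorescence read.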
# Glucagon-like peptide 1 receptor (Homo sapiens), sequence (P43220 whole entry, looked up): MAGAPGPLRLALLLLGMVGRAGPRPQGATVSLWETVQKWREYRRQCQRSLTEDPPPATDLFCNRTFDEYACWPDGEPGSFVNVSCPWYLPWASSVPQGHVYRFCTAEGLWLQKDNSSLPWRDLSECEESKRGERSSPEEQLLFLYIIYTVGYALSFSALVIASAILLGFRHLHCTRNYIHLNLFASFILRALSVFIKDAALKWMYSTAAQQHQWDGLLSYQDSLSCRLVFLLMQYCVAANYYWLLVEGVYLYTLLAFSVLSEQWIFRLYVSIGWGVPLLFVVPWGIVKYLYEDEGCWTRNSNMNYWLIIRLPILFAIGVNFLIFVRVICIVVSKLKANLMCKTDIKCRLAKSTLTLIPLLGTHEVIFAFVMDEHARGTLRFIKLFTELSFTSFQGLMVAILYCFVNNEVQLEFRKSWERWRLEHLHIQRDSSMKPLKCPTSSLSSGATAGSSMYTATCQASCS
# Glutaminase kidney isoform, mitochondrial (Homo sapiens), sequence (O94925 whole entry, looked up, canonical isoform): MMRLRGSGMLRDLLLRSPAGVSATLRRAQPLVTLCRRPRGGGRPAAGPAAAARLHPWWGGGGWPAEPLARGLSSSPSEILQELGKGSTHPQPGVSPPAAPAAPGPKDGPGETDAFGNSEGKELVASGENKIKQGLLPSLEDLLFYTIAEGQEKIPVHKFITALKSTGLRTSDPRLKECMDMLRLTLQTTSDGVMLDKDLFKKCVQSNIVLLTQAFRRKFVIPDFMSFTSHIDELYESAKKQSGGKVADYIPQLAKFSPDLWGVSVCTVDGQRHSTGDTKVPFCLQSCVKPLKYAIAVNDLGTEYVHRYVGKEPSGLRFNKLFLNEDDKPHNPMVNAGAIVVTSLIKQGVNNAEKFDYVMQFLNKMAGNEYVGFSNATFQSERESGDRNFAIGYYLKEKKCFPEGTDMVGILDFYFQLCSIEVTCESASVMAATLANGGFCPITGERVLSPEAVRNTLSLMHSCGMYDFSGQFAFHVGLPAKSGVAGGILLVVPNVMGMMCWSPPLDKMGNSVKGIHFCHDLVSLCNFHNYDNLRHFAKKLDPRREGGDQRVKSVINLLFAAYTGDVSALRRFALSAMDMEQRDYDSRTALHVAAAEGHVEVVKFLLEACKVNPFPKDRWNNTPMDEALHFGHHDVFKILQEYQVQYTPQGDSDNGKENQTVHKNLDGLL
structure (smiles),measurement,setting,value
Cc1cc(-c2ccccc2)nnc1NCCN1CCOCC1,Potency,[1],inactive
same,Potency,[2],inactive
same,Potency,[3],inactive
CCOC(=O)[C@H](CCc1ccccc1)N[C@@H](C)C(=O)N1[C@H](C(=O)O)C[C@H]2CCCC[C@@H]21,Potency,[1],inactive
same,Potency,[2],inactive
same,Potency,[3],inactive
same,outcome,[4],inactive
same,outcome,[5],inactive
same,outcome,[6],inactive
same,outcome,[7],inactive
same,outcome,[8],inactive
NC(=O)c1ccccc1O,Potency,[1],inactive
same,Potency,[2],inactive
same,Potency,[9],inactive
same,activation,[10],-1.87%
O=C(O)c1ccc(S(=O)(=O)N(Cl)Cl)cc1,Potency,[1],inactive
same,Potency,[2],inactive
same,activation,[10],-0.128%
CCCCCCCCCCCCCC(=O)OC(C)C,Potency,[1],inactive
same,Potency,[2],inactive
same,Potency,[9],inactive
same,activation,[10],-0.604%
c1ccc(CC2=NCCN2)cc1,Potency,[1],inactive
same,Potency,[3],inactive
CC(C)(C)NC[C@H](O)COc1nsnc1N1CCOCC1,Potency,[1],inactive
same,Potency,[2],inactive
same,outcome,[4],inactive
same,outcome,[5],inactive
same,outcome,[6],inactive
same,outcome,[7],inactive
same,outcome,[8],inactive
CC(C)(C)CC(C)(C)c1ccc(O)c(-n2nc3ccccc3n2)c1,Potency,[1],inactive
same,Potency,[2],inactive
same,activation,[10],-5.96%
CCC(CC)(CC(=O)Nc1cccc(/C=C/c2nc(C3CCC3)cs2)c1)C(=O)O,Potency,[1],inactive
same,Potency,[2],inactive
same,Potency,[3],inactive
CC(=O)NO,Potency,[1],inactive
same,Potency,[2],inactive
same,Potency,[3],inactive
CCCCCCCCCCCCCCCCO,Potency,[1],inactive
same,Potency,[2],inactive
same,Potency,[9],inactive
O=C1C(CCS(=O)c2ccccc2)C(=O)N(c2ccccc2)N1c1ccccc1 (stereo not given),Potency,[1],inactive
same,Potency,[2],inactive
same,Potency,[3],inactive
Cc1c(-c2ccccc2)oc2c(C(=O)OCCN3CCCCC3)cccc2c1=O,Potency,[1],inactive
same,Potency,[3],inactive
CCOc1ccc(NC(C)=O)cc1,Potency,[1],inactive
same,Potency,[2],inactive
same,Potency,[9],inactive
same,activation,[10],-2.67% and -5.43%
COc1ccc(C(Cl)=C(c2ccc(OC)cc2)c2ccc(OC)cc2)cc1,Potency,[1],inactive
same,Potency,[2],inactive
same,activation,[10],2.35%
Oc1c(Cl)cc(Cl)c(Cl)c1Cc1c(O)c(Cl)cc(Cl)c1Cl,Potency,[1],inactive
same,Potency,[2],1.61 µM (active)
same,Potency,[9],6.86 µM (active)
same,Potency,[10],7.94 µM (active) and 12.6 µM (active)
CC[C@H](c1ccc(O)cc1)[C@@H](CC)c1ccc(O)cc1,Potency,[1],inactive
same,Potency,[3],inactive
C[N+]1(CC2COC(c3ccccc3)(C3CCCCC3)O2)CCCCC1 (stereo not given),Potency,[1],inactive
same,Potency,[3],inactive
CN(C)C(=O)Nc1ccc(Cl)c(Cl)c1,Potency,[1],inactive
same,Potency,[2],inactive
same,activation,[10],3.41%
Nc1nc(-c2ccccc2)c(Br)c(=O)[nH]1,Potency,[1],inactive
same,Potency,[2],inactive
same,Potency,[3],inactive
O=C(NCCc1c[nH]c2ccccc12)c1cccnc1,Potency,[1],inactive
same,Potency,[2],inactive
same,Potency,[3],inactive
COc1ccc(C(=O)c2ccccc2)c(O)c1,Potency,[1],inactive
same,Potency,[2],inactive
same,activation,[10],-2.61% and -3.01%
CCCCNc1ccc(C(=O)OCCOCCOCCOCCOCCOCCOCCOCCOCCOC)cc1,Potency,[1],inactive
same,Potency,[2],inactive
same,Potency,[3],inactive
COc1cc(N)c(Cl)cc1C(=O)NC1CCN(Cc2ccccc2)CC1,Potency,[1],inactive
same,Potency,[2],inactive
same,Potency,[3],inactive
CCCCCCCC/C=C\CCCCCCCCN,Potency,[1],inactive
same,Potency,[2],inactive
same,activation,[10],4.37%
CCCCC(CC)COC(=O)/C=C/c1ccc(OC)cc1 (stereo not given),Potency,[1],inactive
same,Potency,[2],inactive
same,Potency,[3],inactive
Oc1ccc(Cl)cc1Cc1cc(Cl)ccc1O,Potency,[1],inactive
same,Potency,[2],inactive
same,Potency,[3],inactive
CN1CCN(CCC(=O)N2c3ccccc3Sc3ccc(C(F)(F)F)cc32)CC1,Potency,[2],inactive
same,Potency,[3],inactive
C=C[C@@]1(C)CC(=O)[C@]2(O)[C@@]3(C)[C@@H](O)CCC(C)(C)[C@@H]3[C@H](O)[C@H](OC(C)=O)[C@@]2(C)O1,Potency,[2],0.361 µM (active)
same,Potency,[3],0.707 µM (active)
same,activation,[10],-4.19%
NCc1ccccc1Sc1ccccc1CO,Potency,[2],inactive
same,Potency,[3],inactive
NC(=S)N/N=C/c1cccnc1,Potency,[2],inactive
same,Potency,[3],inactive
CCc1oc2ccccc2c1C(=O)c1cc(I)c(O)c(I)c1,Potency,[1],inactive
same,Potency,[3],inactive
COc1cc([C@H]2Oc3cc([C@H]4Oc5cc(O)cc(O)c5C(=O)[C@@H]4O)ccc3O[C@@H]2CO)ccc1O,Potency,[1],inactive
same,Potency,[3],inactive
same,activation,[10],-9.47%
CC(C)NCC(O)c1ccc2ccccc2c1 (stereo not given),Potency,[2],inactive
Cc1ccc2c(Br)cc(Br)c(O)c2n1,Potency,[2],inactive
same,Potency,[3],17.8 µM (active)
CCCCCCCCCCCCCCCC(=O)O,Potency,[1],inactive
same,Potency,[3],inactive
same,Potency,[9],inactive
same,activation,[10],1.38%
NC(=O)n1c(O)c(C(=O)c2cccs2)c2cc(Cl)ccc21,Potency,[3],inactive
CCCCCCCCOc1ccc(C(=O)c2ccccc2)c(O)c1,Potency,[1],inactive
same,Potency,[9],inactive
same,activation,[10],-0.0929%
